From the supplement of paper PMC10849652
The full data set covers some 8,800 targets. This sample favours those with a hit. About 0.5% of all pairs of compound and target were hits.

Key:
Assay in all cases: log2 fold change, soluble protein after heating vs DMSO (PISA); higher = thermal stabilisation; K562 lysate, 10 uM; active = over 0.2 and 3.5 SD of the protein, either way, in both replicates (recomputed)
ibrutinib = compound: C=CC(=O)N1CCC[C@@H](n2nc(-c3ccc(Oc4ccccc4)cc3)c3c(N)ncnc32)C1 [ibrutinib]
In short: (§1)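 Following dounce homogenisation of K562 pellets in PBS pH 7.4 with 1 mM MgCl2, crude extract at 1 mg/mL protein was incubated for 30 min with 10 μM compound. Aliquots were then heated for 3 min over 48°C-58°C and pooled, NP-40 was added to 0.5% at 4°C, and soluble protein was recovered as the supernatant at 21,000xg for 90 min. Channel-sum-equalised TMTpro 16plex LC-MS/MS quantified this protein. Each value, from duplicates, is a log-two fold change in thermal stability relative to solvent controls.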

[1] = compound: CC(=O)c1cnc2ccc(-c3cc(Cl)c(O)c(Cl)c3)nc2c1N[C@H]1CC[C@H](CN(C)C)CC1
In short: as §1

ralimetinib = compound: CC(C)(C)Cn1c(N)nc2ccc(-c3[nH]c(C(C)(C)C)nc3-c3ccc(F)cc3)nc21 [ralimetinib]
In short: as §1

[2] = compound: CC(C)(O)CC(=O)NCCn1ccc2ncnc(Nc3ccc(Oc4cccc(C(F)(F)F)c4)c(Cl)c3)c21
In short: as §1

[3] = compound: CC(C)C1=C2N=C(C=C(N2N=C1)NCC3=CC=CC=C3)NCCCCCCN
In short: as §1

[4] = compound: CC1=C(C(CC(=O)N1)C2=CC=C(C=C2)C(F)(F)F)C(=O)NC3=C(C=C4C(=C3)C=NN4)F
In short: as §1

[5] = compound: CC1=C(C2=C(C=C1)C(=O)C3=CC=CC=C3N2CCCN)C
In short: as §1

[6] = compound: CC1=C(C=C(C=C1)NC(=O)C2=CC(=CC=C2)C(C)(C)C#N)NC3=CC4=C(C=C3)N=CN(C4=O)C
In short: as §1

[7] = compound: CC1=C(C=C(C=C1)NC(=O)C2=CC(=CC=C2)N(C)C)NC(=O)C3=CC=C(C=C3)O
In short: as §1

[8] = compound: CC1=CC=C(C=C1)SC2=C3C=C(SC3=CN=C2)C(=O)N
In short: as §1

vemurafenib = compound: CCCS(=O)(=O)Nc1ccc(F)c(C(=O)c2c[nH]c3ncc(-c4ccc(Cl)cc4)cc23)c1F [vemurafenib]
In short: as §1

[9] = compound: CCCS(=O)(=O)Nc1ccc(F)c(C(=O)c2c[nH]c3ncc(Cl)cc23)c1F
In short: as §1

barasertib = compound: CCN(CCCOc1ccc2c(Nc3cc(CC(=O)Nc4cccc(F)c4)[nH]n3)ncnc2c1)CCOP(=O)(O)O [barasertib]
In short: as §1

[10] = compound: CC[C@@H]1C(=O)N(C)c2cnc(Nc3ccc(C(=O)NC4CCN(C)CC4)cc3OC)nc2N1C1CCCC1
In short: as §1

volasertib = compound: CC[C@@H]1C(=O)N(C)c2cnc(Nc3ccc(C(=O)N[C@H]4CC[C@H](N5CCN(CC6CC6)CC5)CC4)cc3OC)nc2N1C(C)C [volasertib]
In short: as §1

[11] = compound: CCn1c(C(=O)N(C2CC2)C2CC2)cc2c3c(ncn3C)c(Nc3cc(C)n(C)n3)nc21
In short: as §1

[12] = compound: CCn1cc(-c2ccnc3[nH]c(-c4cccc(CN(C)C)c4)cc23)c(-c2ccc(NC(=O)N(C)C)cc2)n1
In short: as §1

[13] = compound: CN1CCC(CNc2ccc3ncc(-c4cccc(OC(F)(F)F)c4)n3n2)CC1
In short: as §1

saracatinib = compound: CN1CCN(CCOc2cc(OC3CCOCC3)c3c(Nc4c(Cl)ccc5c4OCO5)ncnc3c2)CC1 [saracatinib]
In short: as §1

sotrastaurin = compound: CN1CCN(c2nc(C3=C(c4c[nH]c5ccccc45)C(=O)NC3=O)c3ccccc3n2)CC1 [sotrastaurin]
In short: as §1

Measured: log2 fold change

YLPM1 (UniProt P49750)
active: [4] 0.301
inactive: ibrutinib 0.028 | [1] -0.044 | ralimetinib -0.002 | [2] 0.022 | [3] -0.006 | [5] -0.031 | [6] -0.017 | [7] 0 | [8] -0.046 | vemurafenib 0.062 | [9] 0.005 | barasertib 0.032 | [10] 0.069 | volasertib -0.019 | [11] -0.018 | [12] 0.165 | [13] -0.085 | saracatinib 0.033 | sotrastaurin 0.012

VPS16 (UniProt Q9H269)
Chain of UniProt Q9H269 (Q9H269 whole entry, looked up): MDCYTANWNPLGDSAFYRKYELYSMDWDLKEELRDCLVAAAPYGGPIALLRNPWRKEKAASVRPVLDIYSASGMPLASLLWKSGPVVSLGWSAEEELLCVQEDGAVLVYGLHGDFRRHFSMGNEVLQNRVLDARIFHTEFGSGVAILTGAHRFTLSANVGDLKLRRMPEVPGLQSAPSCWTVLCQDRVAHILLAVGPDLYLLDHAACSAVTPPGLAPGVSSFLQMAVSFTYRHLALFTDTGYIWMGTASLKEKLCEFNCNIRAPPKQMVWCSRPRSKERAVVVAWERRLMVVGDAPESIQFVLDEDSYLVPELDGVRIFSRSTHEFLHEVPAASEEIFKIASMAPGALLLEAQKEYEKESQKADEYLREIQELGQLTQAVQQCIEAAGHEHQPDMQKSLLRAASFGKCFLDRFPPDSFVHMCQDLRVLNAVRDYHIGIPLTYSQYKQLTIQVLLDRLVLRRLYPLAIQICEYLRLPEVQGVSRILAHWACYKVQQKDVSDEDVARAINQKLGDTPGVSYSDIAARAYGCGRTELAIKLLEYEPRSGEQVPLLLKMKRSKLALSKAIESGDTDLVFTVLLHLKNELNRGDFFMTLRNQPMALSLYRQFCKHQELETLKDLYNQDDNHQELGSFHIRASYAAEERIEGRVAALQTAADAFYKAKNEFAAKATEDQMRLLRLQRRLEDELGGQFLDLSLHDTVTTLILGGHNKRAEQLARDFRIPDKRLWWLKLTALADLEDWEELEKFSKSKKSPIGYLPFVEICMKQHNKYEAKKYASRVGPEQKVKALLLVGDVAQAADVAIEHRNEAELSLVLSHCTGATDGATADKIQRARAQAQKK
inactive: ibrutinib 0.009 | [1] 0.017 | ralimetinib -0.012 | [2] -0.038 | [3] -0.014 | [4] -0.015 | [5] -0.029 | [6] 0.019 | [7] 0.031 | [8] 0 | vemurafenib 0.038 | [9] 0.009 | barasertib 0.007 | [10] 0.063 | volasertib -0.04 | [11] 0.028 | [12] -0.049 | [13] -0.015 | saracatinib -0.017 | sotrastaurin -0.002

ZMAT2 (UniProt Q96NC0)
Chain of UniProt Q96NC0 (Q96NC0 whole entry, looked up): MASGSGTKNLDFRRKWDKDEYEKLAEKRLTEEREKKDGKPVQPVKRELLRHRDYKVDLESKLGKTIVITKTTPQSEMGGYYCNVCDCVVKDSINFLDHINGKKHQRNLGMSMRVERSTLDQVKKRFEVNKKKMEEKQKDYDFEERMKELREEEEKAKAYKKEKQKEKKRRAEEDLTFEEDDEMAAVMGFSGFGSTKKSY
inactive: ibrutinib 0.009 | [1] -0.016 | ralimetinib -0.011 | [2] 0.013 | [3] 0.035 | [4] -0.004 | [5] -0.021 | [6] 0.032 | [7] -0.028 | [8] -0.022 | vemurafenib -0.015 | [9] 0 | barasertib -0.041 | [10] 0.062 | volasertib 0.039 | [11] -0.026 | [12] -0.034 | [13] 0.087 | saracatinib 0.017 | sotrastaurin -0.036

ZNF609 (UniProt O15014)
inactive: ibrutinib 0.005 | [1] -0.025 | ralimetinib 0.01 | [2] -0.034 | [3] -0.001 | [4] 0.01 | [5] -0.045 | [6] -0.082 | [7] 0.013 | [8] -0.058 | vemurafenib 0.165 | [9] 0.033 | barasertib 0.027 | [10] 0.011 | volasertib 0.005 | [11] 0.022 | [12] -0.014 | [13] 0.064 | saracatinib 0.004 | sotrastaurin 0.013

VPS41 (UniProt P49754)
Chain of UniProt P49754 (P49754 whole entry, looked up): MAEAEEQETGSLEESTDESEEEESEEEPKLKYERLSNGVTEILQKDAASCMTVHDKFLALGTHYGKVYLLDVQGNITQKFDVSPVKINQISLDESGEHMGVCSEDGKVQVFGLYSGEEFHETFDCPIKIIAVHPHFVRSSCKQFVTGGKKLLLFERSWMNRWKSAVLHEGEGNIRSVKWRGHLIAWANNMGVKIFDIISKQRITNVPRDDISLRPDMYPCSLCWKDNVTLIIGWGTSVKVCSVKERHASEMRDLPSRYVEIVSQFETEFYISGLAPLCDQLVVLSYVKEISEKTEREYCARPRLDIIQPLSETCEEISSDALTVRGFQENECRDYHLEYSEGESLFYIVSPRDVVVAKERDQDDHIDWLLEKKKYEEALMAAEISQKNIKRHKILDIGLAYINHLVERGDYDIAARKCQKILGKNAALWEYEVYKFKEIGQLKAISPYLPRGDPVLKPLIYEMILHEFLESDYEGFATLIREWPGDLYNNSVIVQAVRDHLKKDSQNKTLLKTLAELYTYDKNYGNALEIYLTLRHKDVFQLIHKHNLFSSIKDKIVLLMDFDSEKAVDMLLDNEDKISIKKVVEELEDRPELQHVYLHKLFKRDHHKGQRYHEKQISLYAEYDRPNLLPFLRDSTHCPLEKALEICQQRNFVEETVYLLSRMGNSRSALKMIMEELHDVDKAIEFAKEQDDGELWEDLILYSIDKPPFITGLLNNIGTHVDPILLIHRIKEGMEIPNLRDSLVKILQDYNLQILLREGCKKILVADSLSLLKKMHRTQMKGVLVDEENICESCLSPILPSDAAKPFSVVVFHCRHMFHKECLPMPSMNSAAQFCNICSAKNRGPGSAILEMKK
inactive: ibrutinib -0.019 | [1] 0.007 | ralimetinib 0.015 | [2] 0.016 | [3] 0.003 | [4] 0.024 | [5] 0.014 | [6] 0.005 | [7] 0.047 | [8] 0.013 | vemurafenib -0.018 | [9] -0.016 | barasertib 0.085 | [10] 0.005 | volasertib -0.078 | [11] 0.06 | [12] 0.074 | [13] -0.054 | saracatinib 0.002 | sotrastaurin 0.058

VPS11 (UniProt Q9H270)
inactive: ibrutinib -0.002 | [1] 0.025 | ralimetinib 0.033 | [2] -0.025 | [3] 0.001 | [4] 0.003 | [5] 0.031 | [6] 0.026 | [7] -0.03 | [8] -0.002 | vemurafenib -0.002 | [9] 0.034 | barasertib 0.013 | [10] -0.033 | volasertib -0.038 | [11] 0.015 | [12] -0.051 | [13] -0.007 | saracatinib 0.039 | sotrastaurin 0.019

UTP3 (UniProt Q9NQZ2)
inactive: ibrutinib 0.053 | [1] 0.001 | ralimetinib 0.055 | [2] -0.051 | [3] -0.058 | [4] 0.026 | [5] -0.123 | [6] -0.016 | [7] -0.023 | [8] -0.018 | vemurafenib 0.004 | [9] 0.012 | barasertib 0.058 | [10] -0.009 | volasertib -0.011 | [11] -0.047 | [12] 0 | [13] -0.02 | saracatinib 0.011 | sotrastaurin 0.05

WAC (UniProt Q9BTA9)
inactive: ibrutinib -0.062 | [1] -0.008 | ralimetinib -0.012 | [2] -0.054 | [3] -0.009 | [4] 0.046 | [5] 0.034 | [6] -0.016 | [7] 0.022 | [8] 0.004 | vemurafenib 0.018 | [9] 0.051 | barasertib 0.077 | [10] 0 | volasertib -0.003 | [11] 0.051 | [12] 0.061 | [13] 0.024 | saracatinib 0.013 | sotrastaurin -0.002

USP34 (UniProt Q70CQ2)
inactive: ibrutinib 0.002 | [1] 0.006 | ralimetinib 0.011 | [2] -0.027 | [3] 0.001 | [4] -0.001 | [5] -0.032 | [6] 0.014 | [7] 0.026 | [8] 0 | vemurafenib 0.006 | [9] 0.039 | barasertib 0.048 | [10] -0.054 | volasertib -0.052 | [11] 0.014 | [12] 0.027 | [13] -0.079 | saracatinib 0.026 | sotrastaurin -0.008

VAC14 (UniProt Q08AM6)
inactive: ibrutinib -0.029 | [1] -0.025 | ralimetinib -0.003 | [2] -0.055 | [3] 0.002 | [4] -0.008 | [5] 0.005 | [6] 0.003 | [7] 0.039 | [8] -0.034 | vemurafenib -0.002 | [9] 0.008 | barasertib 0.021 | [10] -0.021 | volasertib -0.02 | [11] 0.013 | [12] -0.032 | [13] 0.007 | saracatinib 0.007 | sotrastaurin 0

WDR62 isoform 4 (UniProt O43379)
Chain of UniProt O43379 (O43379 whole entry, looked up): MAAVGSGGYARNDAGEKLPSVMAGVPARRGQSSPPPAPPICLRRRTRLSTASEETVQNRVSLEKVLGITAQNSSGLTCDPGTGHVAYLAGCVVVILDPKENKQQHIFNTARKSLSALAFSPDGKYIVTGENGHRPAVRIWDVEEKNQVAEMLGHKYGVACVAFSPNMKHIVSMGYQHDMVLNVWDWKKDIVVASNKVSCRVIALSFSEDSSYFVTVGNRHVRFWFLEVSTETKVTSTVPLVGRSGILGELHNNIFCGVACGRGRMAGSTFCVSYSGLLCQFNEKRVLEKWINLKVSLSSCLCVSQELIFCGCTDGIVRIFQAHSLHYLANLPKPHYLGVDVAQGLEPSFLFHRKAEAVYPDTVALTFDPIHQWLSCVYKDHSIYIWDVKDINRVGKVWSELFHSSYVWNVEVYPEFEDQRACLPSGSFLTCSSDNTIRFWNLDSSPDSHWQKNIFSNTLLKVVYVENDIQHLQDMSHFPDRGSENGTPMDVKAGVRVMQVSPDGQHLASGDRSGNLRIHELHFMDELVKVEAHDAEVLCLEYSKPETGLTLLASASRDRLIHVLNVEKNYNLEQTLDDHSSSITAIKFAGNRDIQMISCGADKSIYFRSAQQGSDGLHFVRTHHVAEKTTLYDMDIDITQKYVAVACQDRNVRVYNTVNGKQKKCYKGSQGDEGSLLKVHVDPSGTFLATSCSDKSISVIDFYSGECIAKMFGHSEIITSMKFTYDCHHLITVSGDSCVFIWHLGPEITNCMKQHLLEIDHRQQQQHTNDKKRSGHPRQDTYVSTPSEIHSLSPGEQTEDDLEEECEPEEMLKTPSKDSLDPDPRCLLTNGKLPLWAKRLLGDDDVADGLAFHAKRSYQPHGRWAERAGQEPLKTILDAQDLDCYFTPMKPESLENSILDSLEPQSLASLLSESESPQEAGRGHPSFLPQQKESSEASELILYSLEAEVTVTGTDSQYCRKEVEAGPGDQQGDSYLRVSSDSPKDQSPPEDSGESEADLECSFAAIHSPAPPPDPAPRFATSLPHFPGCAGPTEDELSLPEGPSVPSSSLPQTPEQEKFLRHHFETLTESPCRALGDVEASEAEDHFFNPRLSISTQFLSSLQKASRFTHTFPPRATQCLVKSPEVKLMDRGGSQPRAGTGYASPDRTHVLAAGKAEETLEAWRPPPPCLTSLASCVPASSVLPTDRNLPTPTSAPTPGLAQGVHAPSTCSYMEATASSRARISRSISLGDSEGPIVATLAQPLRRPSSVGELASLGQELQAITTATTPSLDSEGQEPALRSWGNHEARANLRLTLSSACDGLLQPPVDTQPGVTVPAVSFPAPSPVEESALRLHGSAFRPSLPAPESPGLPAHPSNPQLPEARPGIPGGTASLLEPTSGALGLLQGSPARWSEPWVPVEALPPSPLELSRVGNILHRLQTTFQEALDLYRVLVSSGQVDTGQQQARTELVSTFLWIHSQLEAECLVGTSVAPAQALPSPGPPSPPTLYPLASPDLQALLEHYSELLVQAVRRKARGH
inactive: ibrutinib -0.023 | [1] 0.027 | ralimetinib 0.013 | [2] -0.051 | [3] -0.007 | [4] 0.033 | [5] -0.016 | [6] 0.023 | [7] -0.002 | [8] -0.029 | vemurafenib 0.004 | [9] 0.065 | barasertib 0.031 | [10] -0.063 | volasertib 0 | [11] 0.003 | [12] -0.009 | [13] -0.044 | saracatinib 0.04 | sotrastaurin 0.031

VPS54 (UniProt Q9P1Q0)
inactive: ibrutinib 0.048 | [1] -0.059 | ralimetinib -0.122 | [2] -0.267 | [3] -0.004 | [4] 0.038 | [5] 0.04 | [6] 0.144 | [7] 0.066 | [8] -0.037 | vemurafenib 0.046 | [9] -0.015 | barasertib -0.042 | [10] -0.037 | volasertib 0.068 | [11] -0.259 | [12] -0.278 | [13] 0.141 | saracatinib 0.05 | sotrastaurin -0.087

YTHDC2 (UniProt Q9H6S0)
inactive: ibrutinib 0.003 | [1] 0.009 | ralimetinib 0.061 | [2] 0.021 | [3] 0.013 | [4] 0.003 | [5] -0.023 | [6] -0.003 | [7] 0.019 | [8] -0.018 | vemurafenib 0.068 | [9] 0.022 | barasertib 0.07 | [10] -0.013 | volasertib -0.027 | [11] 0.025 | [12] 0.025 | [13] 0.005 | saracatinib 0.015 | sotrastaurin 0.022

WDR24 (UniProt Q96S15)
Chain of UniProt Q96S15 (Q96S15 whole entry, looked up): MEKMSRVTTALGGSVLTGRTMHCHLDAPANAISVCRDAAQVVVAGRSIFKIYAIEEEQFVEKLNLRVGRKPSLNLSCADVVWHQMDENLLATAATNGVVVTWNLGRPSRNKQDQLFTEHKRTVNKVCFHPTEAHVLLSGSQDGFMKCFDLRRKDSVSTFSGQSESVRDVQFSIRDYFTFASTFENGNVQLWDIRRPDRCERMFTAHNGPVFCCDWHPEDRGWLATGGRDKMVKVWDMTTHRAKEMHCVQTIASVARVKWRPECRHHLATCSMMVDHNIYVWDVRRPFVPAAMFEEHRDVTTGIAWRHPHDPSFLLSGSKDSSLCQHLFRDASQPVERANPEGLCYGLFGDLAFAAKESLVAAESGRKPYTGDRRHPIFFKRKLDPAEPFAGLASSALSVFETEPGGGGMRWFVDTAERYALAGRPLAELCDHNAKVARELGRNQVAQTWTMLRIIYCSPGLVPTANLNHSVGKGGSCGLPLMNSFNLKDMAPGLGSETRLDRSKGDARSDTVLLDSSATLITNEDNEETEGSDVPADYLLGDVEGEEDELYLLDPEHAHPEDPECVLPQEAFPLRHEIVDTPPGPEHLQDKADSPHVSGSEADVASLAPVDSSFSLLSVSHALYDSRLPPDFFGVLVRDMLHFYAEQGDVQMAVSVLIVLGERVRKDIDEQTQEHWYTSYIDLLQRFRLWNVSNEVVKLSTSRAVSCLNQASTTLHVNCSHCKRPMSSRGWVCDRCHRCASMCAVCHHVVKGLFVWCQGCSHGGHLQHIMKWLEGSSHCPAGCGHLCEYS
inactive: ibrutinib -0.044 | [1] -0.016 | ralimetinib 0.025 | [2] -0.022 | [3] 0.041 | [4] 0.055 | [5] -0.011 | [6] 0.033 | [7] -0.034 | [8] 0.021 | vemurafenib 0.083 | [9] -0.036 | barasertib 0.129 | [10] -0.055 | volasertib -0.035 | [11] 0.047 | [12] -0.026 | [13] 0.043 | saracatinib 0.078 | sotrastaurin 0.082

VPS72 (UniProt Q15906)
Chain of UniProt Q15906 (Q15906 whole entry, looked up): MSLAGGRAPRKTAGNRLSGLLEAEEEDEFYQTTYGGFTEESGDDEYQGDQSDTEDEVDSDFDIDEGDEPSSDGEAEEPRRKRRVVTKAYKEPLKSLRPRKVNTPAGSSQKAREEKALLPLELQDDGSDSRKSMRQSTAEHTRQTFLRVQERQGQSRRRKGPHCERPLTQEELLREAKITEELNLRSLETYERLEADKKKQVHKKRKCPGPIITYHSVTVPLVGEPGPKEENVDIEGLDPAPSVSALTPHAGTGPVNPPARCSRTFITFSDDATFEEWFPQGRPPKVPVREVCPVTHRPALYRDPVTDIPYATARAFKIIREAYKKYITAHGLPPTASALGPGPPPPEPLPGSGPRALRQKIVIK
inactive: [1] 0.016 | ralimetinib 0.046 | [2] -0.06 | [3] -0.028 | [4] -0.098 | [5] 0.005 | [6] 0 | [7] -0.01 | [8] -0.038 | vemurafenib 0.054 | [9] -0.139 | [10] -0.009 | volasertib 0.162 | [11] 0.021 | [12] 0.056 | [13] 0.078 | saracatinib 0.04 | sotrastaurin 0.024

ZFYVE19 isoform 3 (UniProt Q96K21)
Chain of UniProt Q96K21 (Q96K21 whole entry, looked up): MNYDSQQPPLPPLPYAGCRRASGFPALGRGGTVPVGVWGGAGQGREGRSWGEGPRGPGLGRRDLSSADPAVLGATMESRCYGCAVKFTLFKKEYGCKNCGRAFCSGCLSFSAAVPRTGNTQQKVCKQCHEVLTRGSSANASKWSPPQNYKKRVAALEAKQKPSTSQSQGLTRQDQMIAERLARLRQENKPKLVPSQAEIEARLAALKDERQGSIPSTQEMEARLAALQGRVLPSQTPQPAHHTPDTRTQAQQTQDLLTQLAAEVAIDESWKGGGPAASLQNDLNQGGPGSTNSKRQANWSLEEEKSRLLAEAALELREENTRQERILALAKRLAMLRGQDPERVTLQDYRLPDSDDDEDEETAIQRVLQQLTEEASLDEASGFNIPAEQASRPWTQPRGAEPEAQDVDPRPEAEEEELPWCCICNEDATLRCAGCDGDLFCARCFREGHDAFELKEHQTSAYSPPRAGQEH
inactive: ibrutinib 0.085 | [1] -0.084 | [8] 0.047 | [9] 0.048 | barasertib -0.037 | volasertib -0.231

UNKL (UniProt E9PDK2)
inactive: ibrutinib -0.191 | [5] -0.086 | [6] 0.025 | vemurafenib -0.118 | barasertib 0.047 | [10] -0.075 | saracatinib 0.002 | sotrastaurin -0.05
